# Data published in PubChem BioAssay (NCATS).
# Results filed as inconclusive are left out. The source made the active and inactive calls. Calls come from the whole dose curve.
# Legend:
# [1] = qHTS drug screen for cell cycle checkpoint inhibitors in PARPi-resistant BRCA-mutant ovarian cancer cell lines. (AID 1963452); details: PEO1/OlaR viability, CellTiter-Glo luminescence, 96 h; for Z-AUC: stronger effect = lower value; note: potency is the fitted concentration of half-maximal effect
# In short: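 PEO1, PEO4 and PEO1/OlaR ovarian cancer cells, 600 per well, exposed 96 h at 37C to a dilution series. Viability read by CellTiter-Glo luminescence, normalized to DMSO and empty wells; activity summarized as Z-AUC.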
# [2] = qHTS for identification of novel therapeutic agents for treatment of microphthalmiaassociated transcription factor (MiT) renal cell carcinoma (RCC) (AID 1963991); details: CellTiter-Glo, 48 h, stronger effect = lower value;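 note: curves scaled with 100% = DMSO viability and 0% = empty wells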
# In short: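 UOK109/UOK124/UOK145 (TFE3 fusions, three partners); 500 cells/well; MIPE v4.0, 1912 cpds, 11 conc.; 48 h, 37 C; CellTiter-Glo, 15 min RT; lum. Norm.: DMSO 100%, empty 0%.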
# [3] = measured here: PEO1 parental Z-AUC
structure (smiles),measurement,setting,value
COc1ccc2nc3cc(Cl)ccc3c(Nc3cc(CN4CCCC4)c(O)c(CN4CCCC4)c3)c2n1,Z-AUC,[1],1.63 (inactive)
same,Z-AUC,[1]; [3],0.591
same,Z-AUC,[1]; measured here: PEO4 Z-AUC,1.29
CC(C)(O)CC(=O)NCCn1ccc2ncnc(Nc3ccc(Oc4cccc(C(F)(F)F)c4)c(Cl)c3)c21,Z-AUC,[1],0.0129 (inactive)
same,Z-AUC,[1]; [3],-0.0981
same,Z-AUC,[1]; measured here: PEO4 Z-AUC,-0.515
CCN1CCC(n2cc(CNc3cc(Cl)c4ncc(C#N)c(Nc5ccc(F)c(Cl)c5)c4c3)nn2)CC1,Z-AUC,[1],-1.28 (inactive)
same,Z-AUC,[1]; [3],-0.754
same,Z-AUC,[1]; measured here: PEO4 Z-AUC,-1.71
Cc1nn(Cc2ccccc2Cl)c(C)c1CN(C)CC(O)COc1ccc(Cl)cc1 (stereo unspecified),Z-AUC,[1],0.675 (inactive)
same,Z-AUC,[1]; [3],0.673
same,Z-AUC,[1]; measured here: PEO4 Z-AUC,0.908
C[C@@H](NC(=O)c1ncnc(N)c1Cl)c1ncc(C(=O)Nc2cc(C(F)(F)F)c(Cl)cn2)s1,Z-AUC,[1],0.509 (inactive)
same,Z-AUC,[1]; [3],0.52
same,Z-AUC,[1]; measured here: PEO4 Z-AUC,0.658
CCc1cc(-c2n[nH]c(C)c2-c2ccc3c(c2)OCCO3)c(O)cc1O,Z-AUC,[1],0.644 (inactive)
same,Z-AUC,[1]; [3],0.497
same,Z-AUC,[1]; measured here: PEO4 Z-AUC,0.316
CCCCCCCCCCCCCC(=O)N[C@H](CO)[C@H](O)c1ccc([N+](=O)[O-])cc1,Z-AUC,[1],1.33 (inactive)
same,Z-AUC,[1]; [3],1.09
same,Z-AUC,[1]; measured here: PEO4 Z-AUC,1.02
CCN(CC)CCCCNc1nc2cc(Cl)c(Cl)cc2nc1-c1ccc(-c2cccs2)s1,Z-AUC,[1],2.01 (inactive)
same,Z-AUC,[1]; [3],0.897
same,Z-AUC,[1]; measured here: PEO4 Z-AUC,0.59
COc1nccc(-c2c(-c3ccc(F)cc3)ncn2C2CCNCC2)n1,Z-AUC,[1],1.19 (inactive)
same,Z-AUC,[1]; [3],0.981
same,Z-AUC,[1]; measured here: PEO4 Z-AUC,0.889
Cc1ccc(S(=O)(=O)Nc2nc3ccccc3nc2Nc2ccc3nsnc3c2)cc1,Z-AUC,[1],-0.8 (inactive)
same,Z-AUC,[1]; [3],-0.564
same,Z-AUC,[1]; measured here: PEO4 Z-AUC,-0.705
CC(C)(F)C[C@H](N[C@@H](c1ccc(-c2ccc(S(C)(=O)=O)cc2)cc1)C(F)(F)F)C(=O)NC1(C#N)CC1,Z-AUC,[1],-0.727 (inactive)
same,Z-AUC,[1]; [3],1.36
same,Z-AUC,[1]; measured here: PEO4 Z-AUC,0.322
CCCCn1c(=O)n(Cc2ccccc2F)c(=O)c2[nH]c(Cc3ccc(NC(C)=O)cc3)nc21,Z-AUC,[1],-0.247 (inactive)
same,Z-AUC,[1]; [3],-0.269
same,Z-AUC,[1]; measured here: PEO4 Z-AUC,0.0892
OC1CCC(Nc2ncc3nc(Nc4c(F)cc(F)cc4F)n([C@@H]4CCOC4)c3n2)CC1 (stereo partly specified),Z-AUC,[1],0.218 (inactive)
same,Z-AUC,[1]; [3],0.89
same,Z-AUC,[1]; measured here: PEO4 Z-AUC,0.44
N#CC1(c2cccc(C(=O)Nc3cc(Oc4ccc5nc(NC(=O)C6CC6)sc5n4)ccc3F)c2Cl)CC1,Z-AUC,[1],-0.948 (inactive)
same,Z-AUC,[1]; [3],-1.21
same,Z-AUC,[1]; measured here: PEO4 Z-AUC,-0.816
COC(=O)[C@H](c1ccccc1Cl)N1CCc2sccc2C1,Z-AUC,[1],1.43 (inactive)
same,Z-AUC,[1]; [3],1.15
same,Z-AUC,[1]; measured here: PEO4 Z-AUC,0.952
c1cc(OCCN2CCCCC2)cc(-c2n[nH]c3ccc(-c4ncn[nH]4)cc23)c1,Z-AUC,[1],-0.663 (inactive)
same,Z-AUC,[1]; [3],-0.209
same,Z-AUC,[1]; measured here: PEO4 Z-AUC,-0.626
CC(C)C[C@@H](C(=O)N[C@H](C(=O)OC1CCCC1)c1ccccc1)[C@H](O)C(=O)NO,Z-AUC,[1],-0.457 (inactive)
same,Z-AUC,[1]; [3],-0.511
same,Z-AUC,[1]; measured here: PEO4 Z-AUC,-0.774
CNC1CCC(N(Cc2cccc(-c3ccncc3)c2)C(=O)c2sc3ccccc3c2Cl)CC1 (stereo unspecified),Z-AUC,[1],0.143 (inactive)
same,Z-AUC,[1]; [3],0.312
same,Z-AUC,[1]; measured here: PEO4 Z-AUC,0.329
O=C(O)CCC=CCC[C@@H]1[C@H](N2CCCCC2)[C@@H](O)C[C@@H]1OCc1ccc(-c2ccccc2)cc1,Z-AUC,[1],0.918 (inactive)
same,Z-AUC,[1]; [3],-0.0252
same,Z-AUC,[1]; measured here: PEO4 Z-AUC,0.219
CCNC(=O)c1noc(-c2cc(C(C)C)c(O)cc2O)c1-c1ccc(CN2CCOCC2)cc1,Potency,[1],24.5 nM (active)
same,Z-AUC,[1]; [3],-1.81
same,Z-AUC,[1]; measured here: PEO4 Z-AUC,-1.08
COc1nccc(-c2c(-c3ccc(F)cc3)ncn2C2CCC(O)CC2)n1 (stereo unspecified),Z-AUC,[1],1.26 (inactive)
same,Z-AUC,[1]; [3],1.27
same,Z-AUC,[1]; measured here: PEO4 Z-AUC,1.21
CN1CCc2c(n(Cc3ccc(C(=O)NO)cc3)c3ccccc23)C1,Z-AUC,[1],0.742 (inactive)
same,Z-AUC,[1]; [3],0.892
same,Z-AUC,[1]; measured here: PEO4 Z-AUC,0.628
Cn1c(=O)c(Oc2ccc(F)cc2F)cc2cnc(NC3CCOCC3)nc21,Z-AUC,[1],1.26 (inactive)
same,Z-AUC,[1]; [3],1.1
same,Z-AUC,[1]; measured here: PEO4 Z-AUC,1.01
O=c1[nH]nc(OCCCc2ccc(Cl)cc2)c(NCc2cccnc2)c1Br,Z-AUC,[1],-1.27 (inactive)
same,Z-AUC,[1]; [3],-1.54
same,Z-AUC,[1]; measured here: PEO4 Z-AUC,-1.42
COc1cc2ncn(-c3cc(OCc4ccccc4S(C)(=O)=O)c(C#N)s3)c2cc1OC,Z-AUC,[1],0.942 (inactive)
same,Z-AUC,[1]; [3],0.779
same,Z-AUC,[1]; measured here: PEO4 Z-AUC,0.362
CN(C)N=Nc1nc[nH]c1C(N)=O,Z-AUC,[1],1.39 (inactive)
same,Z-AUC,[1]; [3],0.491
same,Z-AUC,[1]; measured here: PEO4 Z-AUC,0.792
NCC1CCC(C(=O)O)CC1 (stereo unspecified),Z-AUC,[1],-0.425 (inactive)
same,Z-AUC,[1]; [3],-0.68
same,Z-AUC,[1]; measured here: PEO4 Z-AUC,-0.142
CNC(=O)c1ccc2c(C(=Nc3cccc(CN(C)C)c3)c3ccccc3)c(O)[nH]c2c1,Z-AUC,[1],-0.0393 (inactive)
same,Z-AUC,[1]; [3],0.42
same,Z-AUC,[1]; measured here: PEO4 Z-AUC,0.638
Cc1cccc(-c2[nH]c(C(C)(C)C)nc2-c2ccc3c(c2)OCO3)n1,Z-AUC,[1],-0.37 (inactive)
same,Z-AUC,[1]; [3],-0.0617
same,Z-AUC,[1]; measured here: PEO4 Z-AUC,0.278
CCC(C)SSc1ncc[nH]1 (stereo unspecified),Z-AUC,[1],-1.01 (inactive)
same,Z-AUC,[1]; [3],-0.667
same,Z-AUC,[1]; measured here: PEO4 Z-AUC,-0.908
CCOC(=O)N1c2ccc(C(F)(F)F)cc2[C@@H](N(Cc2cc(C(F)(F)F)cc(C(F)(F)F)c2)C(=O)OC)C[C@H]1CC,Z-AUC,[1],-1 (inactive)
same,Z-AUC,[1]; [3],0.195
same,Z-AUC,[1]; measured here: PEO4 Z-AUC,-0.682
same,z-score,"[2]; TFE3-RCC UOK109 viability, measured here: UOK109 Z-AUC",0.825
same,z-score,"[2]; TFE3-RCC viability, measured here: UOK124 Z-AUC",0.72
same,z-score,"[2]; TFE3-RCC viability, measured here: UOK145 Z-AUC",0.57
